Dicer inh: inhibitors of human Dicer processing of pre-microRNA; Q9UPY3; cat-ELCCA pre-miR-21 Dicer processing, chemiluminescence; stronger effect = higher value; z-score at 25 µM; hit rate 6% among 47,000; in the data active = z-score above about 3, passing the limit was not always enough;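 note: higher signal means more uncleaved substrate so more Dicer inhibition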
Hits are given with their value; – = inactive. Only a selection was taken, and hits are over-represented in it overall.

SMILES | Dicer inh
O=C(Cn1ccc(C(F)(F)F)n1)Nc1ccc(Cl)cc1 | –
CCOC(=O)c1c(NC(=O)c2ccco2)sc(CC)c1C | –
Cc1cc(C)nc(-n2ncc3c2CCCC3=O)n1 | –
O=C1CC(c2ccccc2)CC2=C1C(c1ccc(F)c(F)c1)Nc1ccccc1N2 (centres undefined) | 4.6
CCCCOC(=O)c1cc([N+](=O)[O-])cc2c1-c1ccc([N+](=O)[O-])cc1/C2=N\O | –
CCCCCCCNC(=O)c1cc([N+](=O)[O-])cc2c1-c1ccc([N+](=O)[O-])cc1C2=O | –
Cc1cc(C)c(S(=O)(=O)Nc2cccc3cccnc23)c(C)c1 | 4.5
COc1ccc(C2c3c(oc4ccccc4c3=O)C(=O)N2c2nccs2)cc1OC (centres undefined) | –
Cc1ccc2oc(=O)n(CCC(=O)O)c2c1 | –
C/C(=C\C#N)NC(=O)c1nccnc1C(=O)O | 4.6
COc1ccc(-c2cc(C(=O)O)c3ccccc3n2)c(OC)c1 | 4.5
O=S(=O)(c1cccc2nsnc12)N1CCN(C(c2ccccc2)c2ccccc2)CC1 | –
CCN(c1cccc2ccccc12)S(=O)(=O)c1ccc(F)cc1 | –
O=S(=O)(c1ccc(Cl)cc1)n1cnc2ccccc21 | –
CC(C)(C)c1ccc(-c2nc(NC(=O)CSc3ncn[nH]3)ns2)cc1 | 7.1
Cc1oc(-c2ccccc2)nc1CCO | –
COc1cccc(-c2nc(S(=O)(=O)c3ccc(Cl)cc3)c(N3CCOCC3)o2)c1 | –
CN1C(=O)c2cccc3cc([N+](=O)[O-])cc(c23)C1=O | –
COc1ccc(C(=O)NNS(=O)(=O)c2ccc(-c3ccccn3)s2)cc1OC1CCCC1 | –
O=C(O)c1cc(-c2cccnc2)nc2ccccc12 | –
CC1CC(C)CN(c2ccc(N)cc2C(=O)O)C1 (centres undefined) | –
Cc1cc(S(=O)(=O)Nc2cccc(F)c2)c(C)c(S(=O)(=O)c2ccccc2)c1 | –
COc1ccc2c(c1)C(=O)N(c1ccc(C)cc1)C(=O)C2 | –
CCC(=O)OCCNc1ccc2noc3c2c1C(=O)c1ccccc1-3 | –
O=C(Cn1nnc(-c2ccccc2Oc2ccc(Cl)cc2Cl)n1)NNC(=S)Nc1cc(Cl)cc(Cl)c1 | 6.31
SMILES | Dicer inh
Cc1onc(-c2ccccc2)c1-c1csc(-c2ccc(-c3csnn3)cc2)n1 | –
Cc1c(/C=N/NC(=O)NCc2ccccc2)sc2ccccc12 | 5.4
Cc1sc2nc(C)n(/N=C/c3cccnc3)c(=O)c2c1C | –
COC(=O)c1cc(NS(=O)(=O)c2ccc(F)cc2)cc(C(=O)OC)c1 | –
CCOC(=O)N1CCC(Nc2nc(N3CCCC3)nc(N3CCCC3)n2)CC1 | –
O=C(CC1(O)C(=O)Nc2ccccc21)c1cc(O)ccc1O (centres undefined) | –
O=C(Nc1ccccc1)c1cccc(C(=O)Nc2ccccc2)c1F | –
CSc1ccc(C2Nc3ccc(C)cc3-c3cc(C)nn32)cc1 (centres undefined) | –
CCOC(=O)c1c(C)n(C)c2cc(-c3ccc(CC)cc3)c(O)cc12 | 3.47
Cc1ccc(-c2cnc3c(-c4ccc(Cl)cc4)c(C)nn3c2N)cc1 | –
CCOC(=O)C1C(=O)C(=O)N(C)C1c1ccccc1 (centres undefined) | –
Cc1ccc(C(=O)/C=C/Sc2ccc(C(F)(F)F)cn2)cc1 | –
CCOC(=O)c1sc2sc(C(=O)OCC)c(C)c2c1C | –
CC1=C(C(=O)OCC(C)C)C(c2ccccc2Br)C2=C(CCCC2=O)N1 (centres undefined) | –
CSc1cccc(NC2OC(=O)c3ccccc32)c1 (centres undefined) | –
NC(=O)CSc1nnc2ccccn12 | –
Cc1ccc(N2CC(=O)N(/N=C/c3cn(-c4ccccc4)nc3-c3ccc(Cl)cc3)CC2=O)cc1 | –
O=C(COC(=O)c1ccccc1Nc1ccccc1F)c1ccccc1 | –
Cc1cc(C)cc(NC2OC(=O)c3ccccc32)c1 (centres undefined) | –
CC1=C(C(=O)OC2CCCC2)C(c2cccs2)C2=C(CCCC2=O)N1 (centres undefined) | –
COC(=O)c1sc(N(C)C)c(C#N)c1-c1ccc(Cl)cc1 | –
COc1ccc2nc(C)cc(Nc3ccc(Cl)cc3)c2c1 | 3.1
O=[N+]([O-])c1cc(Cl)ccc1S(=O)(=O)c1ccccc1 | –
CCCNC(=O)CCSc1nc(-c2ccco2)cc(C(F)(F)F)n1 | –
CC1(C)C2CCC1(C)C(C#N)(Nc1ccccc1)C2 (centres undefined) | –
SMILES | Dicer inh
Cc1nc2ccccn2c1-c1ccnn1C(=O)c1ccc(C(F)(F)F)cc1 | –
Cc1ccc(C2Nc3ccccc3NC3=C2C(=O)CC(C)(C)C3)c(O)c1 (centres undefined) | –
Nc1nc2c(nc(NCCCN3CCOCC3)n2[C@H]2O[C@@H](CO)[C@H](O)[C@@H]2O)c(=O)[nH]1 | 3.5
COc1cc(C2c3c(oc4ccc(Cl)cc4c3=O)C(=O)N2Cc2ccccc2)ccc1O (centres undefined) | –
CC(C)(C)c1cc2nc(C(F)(F)F)cc(N3CCN(C(=O)c4ccccc4)CC3)n2n1 | –
c1ccc2c(c1)CCCc1cc(NCCN3CCOCC3)nnc1-2 | –
O=C(c1ccc([N+](=O)[O-])cc1)c1ccc2c(c1)CCC2 | 3.56
Cc1ccc2oc(-c3ccc(Cl)c(N)c3)nc2c1 | –
CC(O)CNC(=O)C(=O)NCC1CCCO1 (centres undefined) | –
COc1ccc(-c2nnc(SCCC(=O)O)n2C)cc1 | –
Cc1ccc2c(c1)c1c(n2CC(O)CNCc2ccco2)CCCC1 (centres undefined) | 5
COc1cccc(OCC(O)Cn2cnc3cc(C)c(C)cc32)c1 (centres undefined) | –
COc1ccccc1C1Nc2ccccc2NC2=C1C(=O)CC(c1ccccc1)C2 (centres undefined) | –
N#CCC(=O)NNC(=S)Nc1ccc(Cl)c(Cl)c1 | –
CCOC(=O)c1[nH]c(C)c(S(=O)(=O)NC2CCCCNC2=O)c1C (centres undefined) | –
COc1cccc2c1OC1=C(C2)C(=O)CC(C)(C)C1 | –
O=C(/C=C/c1ccccc1)NC(=S)Nc1ccc(C(F)(F)F)cc1 | –
COc1ccc(OC(C)c2nc(-c3ccc(C)cc3)no2)cc1 (centres undefined) | –
COc1ccc(S(=O)(=O)N2CCCN(S(=O)(=O)c3ccc(OC)cc3C)CC2)c(C)c1 | 3
COc1ccc(C2CC(=O)C3=C(C2)Nc2ccccc2NC3c2coc3ccc(Cl)cc3c2=O)cc1 (centres undefined) | –
CCOC(=O)c1sc(-c2ccccc2)nc1CSc1cc(C(F)(F)F)cc(C(F)(F)F)c1 | –
Nc1nc(NC2CCCCNC2=O)n[nH]1 (centres undefined) | –
C#CC(CC)(CC)NC(=O)Nc1cnccc1C(F)(F)F | –
Cc1ccc(C(=O)NNc2ncnc3cc(-c4ccc(C(C)(C)C)cc4)sc23)cc1 | 6.16
CN(CCc1ccccn1)S(=O)(=O)c1cccc(Cl)c1 | –
SMILES | Dicer inh
CN(C(=O)CCCN1C(=O)c2cccc3cccc(c23)C1=O)c1ccccc1 | –
O=C(CC1Sc2ccccc2NC1=O)Nc1ccc2c(c1)OCO2 (centres undefined) | 3.9
CN(C)S(=O)(=O)c1ccccc1[N+](=O)[O-] | –
Cn1cccc1CNCC(O)C(F)(F)F (centres undefined) | –
CC1(C)Cc2c(c(N3CCCC3)nc3sc4c(N5CCOCC5)ncnc4c23)CO1 | –
CCN(CCS(=O)(=O)c1ccc(Cl)cc1)S(=O)(=O)c1ccc(Cl)cc1 | –

Screening data as filed in PubChem.
